Source: the supplement of paper PMC13392028
The full ranking holds about 4,100 sequences; the median of “RBNS R-value (6-mer enrichment in protein-bound RNA vs input library)” is about 0.96, and the highest 2% start at about 2.4. Only a selection was taken, and the highest values are over-represented in it overall.

Test system: PyIESI-1 RRM domain (Plasmodium yoelii PY17X_0911200 aa 795-956, GST fusion)
Assay: RBNS R-value (6-mer enrichment in protein-bound RNA vs input library) (ratio); higher = stronger binding preference; the methods of the paper give 50 / 100 / 500 nM protein instead
Description: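 RNA Bind-n-Seq: recombinant GST-tagged IESI-1 RRM domain was incubated at room temperature with a random 40-nt in vitro transcribed RNA library at 250, 500 or 1000 nM protein. Bound RNA was pulled down on glutathione beads and sequenced. R-value is the enrichment of each 6-mer in the bound RNA relative to the input library. Each 6-mer sits inside the random 40-mer context, not as an isolated oligo. Values are replicate 1 only.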

Sequence	RBNS R-value (protein concentration: 250 nM)	RBNS R-value (protein concentration: 500 nM)	RBNS R-value (protein concentration: 1000 nM)
UUGGUC	0.872	0.953	0.884
UAUACC	0.57	0.601	0.592
ACGAUA	1.21	1.3	1.37
UCCAGU	0.838	0.85	0.831
UAUGAG	0.865	0.899	0.898
GGGCAC	1.06	1.04	1.06
AUGAUU	7.34	6.63	6.94
CGCUUA	0.602	0.629	0.617
CCAUUU	0.871	0.913	0.936
AUUUAC	0.935	0.952	0.963
UGAUUA	6.31	5.88	6.3
UUGAGU	1.03	1.07	1.03
UUUUGA	2.87	2.69	2.76
CCAAAA	1.14	1.1	1.11
CCGGUG	1.11	1.14	1.12
GCCCUU	0.971	1.02	1.03
AAUUAA	0.471	0.515	0.483
AAUGCG	0.941	0.968	0.97
GAUUCC	2.42	2.37	2.49
CCGAUA	1.32	1.36	1.43
UAUUCU	0.707	0.731	0.734
UGAUAG	4.53	4.33	4.55
UCCCAU	0.805	0.831	0.834
GUACUA	0.638	0.638	0.595
